# Values without a mark were called inactive.
# Tested on: Vero E6 infected with SARS-CoV-2
# Experiment: inhibition of SARS-CoV-2 cytopathic effect; higher = more antiviral protection, active = above 15
# Conditions: 1 nM; 48 h
row,SMILES,inhibition of SARS-CoV-2 cytopathic effect [%]
1,Cn1c(CNc2ccc(C(=N)N)cc2)nc2cc(C(=O)N(CCC(=O)O)c3ccccn3)ccc21 [dabigatran],-0.46
2,COC(=O)N/N=C/c1c[n+]([O-])c2ccccc2[n+]1[O-] [carbadox],-0.14
3,Clc1ccc2nsnc2c1NC1=NCCN1 [tizanidine],2.21
4,COc1cc2c(NC3CCN(C)CC3)nc(N3CCCN(C)CC3)nc2cc1OCCCN(C)C,2.93
5,C/C=C1/[C@H](O[C@@H]2O[C@H](CO)[C@@H](O)[C@H](O)[C@H]2O)OC=C(C(=O)OC)[C@H]1CC(=O)OCCc1ccc(O)c(O)c1 [oleuropein],0.9
6,CS(=O)(=O)c1ccc(Oc2cc(F)cc(C#N)c2)c2c1[C@H](O)C(F)(F)C2,0.26
7,FC(F)(F)Oc1ccc2nc(-c3ccc(OCCOCCOc4ccc(-c5nc6ccc(OC(F)(F)F)cc6[nH]5)nc4)cn3)[nH]c2c1,-0.41
8,O=C(NN1C(=O)[C@@H]2[C@@H]3C=C[C@@H]([C@H]4C[C@@H]34)[C@@H]2C1=O)c1ccc(C(F)(F)F)cc1 [tecovirimat],1.41
9,C=C1CC[C@H](O)C/C1=C/C=C1\CCC[C@]2(C)[C@@H]([C@H](C)CCCC(C)(C)O)CC[C@@H]12 [calcifediol],0.8
10,CCNC(=O)CC[C@H](N)C(=O)O [L-theanine],-2.94
11,COc1ccc(CC(C)NCC(O)c2ccc(O)c(NC=O)c2)cc1 (stereo not given) [formoterol],0.12
12,CNC(=O)[C@@H](Cc1ccccc1)N(C)C(=O)[C@@H](Cc1ccc2ccccc2c1)N(C)C(=O)/C=C/CC(C)(C)N [tabimorelin],0.97
13,CC(C)OC(=O)CNC(=O)[C@H](CS)NC(=O)CC[C@H](N)C(=O)O [glutathione-monoisopropyl-ester],-0.48
14,COc1cn(-c2ccc(-n3cccn3)cc2F)nc(-c2ccnn2-c2ccccc2)c1=O,1.53
15,S=C(S)N1CCCC1 [pyrrolidine-dithiocarbamate],2.71
16,O[C@H]1CC[C@H](Nc2ncc3nc(Nc4c(F)cc(F)cc4F)n([C@H]4CCOC4)c3n2)CC1,1.66
17,COc1ccccc1C(=O)Nc1cccc(NC(=O)c2cccc(C)c2)c1,1.89
18,CN(C)CC(c1ccc(O)cc1)C1(O)CCCCC1 (stereo not given) [desvenlafaxine],1.5
19,CC(C)NC(=O)N1CC[C@H](NC2=Nc3cc(F)ccc3N(CC(F)F)c3ccc(Cl)cc32)C1,2.37
20,[O-][n+]1ccccc1[S-].[O-][n+]1ccccc1[S-].[Zn+2] [pyrithione-zinc],1.44

row,SMILES,inhibition of SARS-CoV-2 cytopathic effect [%]
1,CCOc1cc([C@@H](CS(C)(=O)=O)N2C(=O)c3cccc(NC(C)=O)c3C2=O)ccc1OC [apremilast],2.28
2,C/C=C/c1cc(OC)c(OC)cc1OC [alpha-asarone],0.99
3,CN(C)CC[C@H](CSc1ccccc1)Nc1ccc(S(=O)(=O)NC(=O)c2ccc(N3CCN(Cc4ccccc4-c4ccc(Cl)cc4)CC3)cc2)cc1[N+](=O)[O-],-0.41
4,CC(C)(C)NCC(O)c1cc(O)cc(O)c1 (stereo not given),-2.09
5,C[C@]12CC[C@H]3[C@@H](CC[C@@]45O[C@@H]4C(O)=C(C#N)C[C@]35C)[C@@H]1CC[C@@H]2O [trilostane],1.21
6,O=C1CN(/N=C/c2ccc(-c3ccc([N+](=O)[O-])cc3)o2)C(=O)N1 [dantrolene],-2.23
7,CCCCn1c(-c2ccccc2)nc(-c2ccccc2)c1CN(Cc1ccc2c(c1)OCO2)Cc1ccc2c(c1)OCO2,0
8,CC(CN1c2ccccc2Sc2ccccc21)N(C)C (stereo not given) [promethazine],-0.13
9,C=CC(=O)Nc1cccc(Oc2nc(Nc3ccc(N4CCN(C)CC4)cc3OC)ncc2Cl)c1,-1.07
10,Cc1onc(-c2ccccc2Cl)c1C(=O)N[C@@H]1C(=O)N2[C@@H]1SC(C)(C)[C@@H]2C(=O)O [cloxacillin],2.33
11,CCCCCCCCCCCCCCCCCCCCCCCCC(=O)O [pentacosanoic-acid],-2.75
12,Cc1cc(C)nc(NS(=O)(=O)c2ccc(NC(=S)NC(=O)COc3ccc(Br)cc3Cl)cc2)n1,-1.5
13,CC(=O)Oc1cc2c(s1)CCN(C(C(=O)C1CC1)c1ccccc1F)C2 (stereo not given) [prasugrel],2.32
14,CN1CCN(CCCN2c3ccccc3Sc3ccc(S(=O)(=O)N(C)C)cc32)CC1 [thioproperazine],0.81
15,CCCCCCCCCCCC[N+](C)(C)CCOc1ccccc1 [domiphen],-2.49
16,COC[C@H]1OC(=O)c2coc3c2[C@@]1(C)C1=C(C3=O)[C@@H]2CCC(=O)[C@@]2(C)C[C@H]1OC(C)=O [wortmannin],-3.55
17,O=C1O[C@H]([C@@H](O)CO)C(O)=C1O,-3.29
18,Oc1ccc2c3c1O[C@H]1c4[nH]c5ccccc5c4C[C@@]4(O)[C@@H](C2)N(CC2CC2)CC[C@]314 [naltrindole],1.74
19,Cc1ccc2c(=O)c3ccccc3n(CCCN)c2c1C,3.67
20,CNCCN(C)Cc1c[nH]nc1-c1ccc(O[C@H]2C[C@H](OCCC3CCOCC3)C2)cc1,0.46
